Bioassay records as filed in PubChem BioAssay.
In the library only some 2.4% were active in any assay of this set; here they are far more common.
D2 antagonist = antagonists of human D2 dopamine receptor; hit rate 2% among 340,000; P14416; inhibition, % at 10 µM; HEK293 TREx D2 cells, calcium flux, dopamine EC80; AID 485344; in the data active = inhibition above about 30%; inactive = below that, where a call was filed; note: 0% is about no effect
Target sequence (P14416 whole entry, looked up): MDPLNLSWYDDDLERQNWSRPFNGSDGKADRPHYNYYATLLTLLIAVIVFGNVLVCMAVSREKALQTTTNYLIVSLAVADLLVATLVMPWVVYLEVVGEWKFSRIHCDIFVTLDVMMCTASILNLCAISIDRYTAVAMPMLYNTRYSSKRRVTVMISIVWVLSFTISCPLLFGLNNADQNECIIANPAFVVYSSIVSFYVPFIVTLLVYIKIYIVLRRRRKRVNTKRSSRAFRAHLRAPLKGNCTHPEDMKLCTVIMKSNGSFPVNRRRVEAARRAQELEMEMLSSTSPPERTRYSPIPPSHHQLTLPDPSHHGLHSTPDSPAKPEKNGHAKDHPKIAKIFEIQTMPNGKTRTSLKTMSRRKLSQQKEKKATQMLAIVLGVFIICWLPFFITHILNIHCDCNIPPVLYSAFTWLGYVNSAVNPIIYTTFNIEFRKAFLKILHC
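Antagonism is scored as inhibition of an EC80 dopamine-evoked calcium signal in a force-coupled, tetracycline-inducible HEK293 T-REx D2 line, with compound present 180 s before agonist.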
D2 PAM-1 = potentiates the human D2 dopamine receptor allosterically | P14416 | DiscoveRx D2 beta-arrestin cells, luminescence, 90 min; 100% = 57 uM dopamine signal | potentiation, % (test concentration not listed) | hit rate 0.23% among 360,000 | AID 624464; in the data active = potentiation above about 50%
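PathHunter beta-arrestin assay in DiscoveRx D2 cells. Compounds were added with an EC20 of dopamine (50 nM final) for 90 min at 37 deg C. Luminescence was read 1 h after detection reagent, with 57 uM dopamine as the EC100 control.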
D2 ag-1 = D2 dopamine receptor (human) agonism | P14416 | HEK293 T-REx D2 cells, calcium flux agonist mode | activation, % at 2 µM | hit rate 0.53% among 340,000;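 active = activation over 3 SD above normal in the single-dose calcium agonist read, cut at about 30% in these data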; note: 0% is about no effect
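In this primary screen, compounds producing a positive calcium signal within 180 s of addition to tetracycline-induced, force-coupled HEK293 Trex D2 cells are flagged; cells are dye-loaded with a no-wash calcium kit beforehand.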
D2 PAM-2 = positively modulates the human D2 dopamine receptor allosterically; P14416; HEK293 T-REx D2, calcium flux, EC20 dopamine potentiation; potentiation, % at 10 µM; hit rate 0.34% among 340,000; AID 485347;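 active = potentiation over 3 SD above the plate norm, cut at about 30% in these data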; note: 0% is about no effect
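Potentiation of an EC20 dopamine calcium response measured kinetically over 180 s, after a preceding 180 s compound-only read flagging agonists. Cells: inducible Hek293 Trex D2 line, 4000/well, cultured overnight at 30 C before dye loading.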
D2 ag-2 = agonists of human D2 dopamine receptor (beta-arrestin); P14416; DiscoveRx PathHunter D2 beta-arrestin, luminescence, 90 min; 100% = 57 uM dopamine signal; activation, % (concentration not given with the values); hit rate 0.084% among 360,000; AID 624465; in the data active = activation above about 40%
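DiscoveRx PathHunter D2 beta-arrestin cells (2,100/well) attached overnight, then compound-stimulated 90 min at 37 C in HBSS/10 mM HEPES/0.1% Tween-20 buffer; beta-galactosidase complementation read by luminescence after 1 h at ambient temperature. Dopamine 57 uM final (EC100) as control.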
The depositor's hits bear a star; / = no result given.

SMILES	D2 antagonist	D2 PAM-1	D2 ag-1	D2 PAM-2	D2 ag-2
Cc1cc(NC(=O)CN2C(=O)N(C)C3(CCCCC3)C2=O)ccc1Br	33*	0	1	-12	-2
O=C(Cn1c2ccc(F)cc2c2nc3n(c(=O)c21)CCS3)Nc1ccc(Cl)cc1F	-8	-10	0	7	1
Nc1c(C(=O)N2CCOCC2)sc2nc3c(cc12)CCC3	8	-1	-1	5	1
CC1CCCN(CCCNC(=O)c2ccc(NC(=O)C3=CSCCO3)cc2)C1 (stereo unspecified)	-2	-18	0	0	-1
Cc1ccc(/C=C/C(=O)N2CC(=O)Nc3ccccc32)o1	-9	-3	-1	33*	-1
COC(=O)c1cnc(NCc2ccc(F)cc2)c2ccccc12	/	/	0	-5	/
COc1ccccc1C(=O)Nc1ccc2nc(N3CCC(C)CC3)cc(C)c2c1	/	/	1	-4	/
Cc1ccccc1-n1nnnc1SCC(=O)c1c(N)n(C)c(=O)n(C)c1=O	18	-2	10	12	1
COCCn1c(-c2ccc(NC(C)=O)cc2)nc2c1c(=O)[nH]c(=O)n2CC(C)C	31*	-3	0	0	-2
CCOC(=O)c1cc(S(=O)(=O)NCc2ccc(C)cc2)[nH]n1	/	/	0	20	/
O=C(COC(=O)/C=C/c1ccco1)NCc1ccccc1Cl	33*	0	0	9	-2
COCCCNc1nccn2ccnc12	/	-5	/	/	-4
CN1/C(=C/C=N/NC(=O)c2ccc([N+](=O)[O-])cc2)C(C)(C)c2ccccc21	37*	-7	0	-17	1
CCOC(=O)C1=C(C)NC(=S)N(C(C)=O)C1c1ccccc1 (stereo unspecified)	32*	-3	0	-1	-1
CC1(C(=O)O)CCCN1C(=O)c1cccc(F)c1 (stereo unspecified)	/	4	/	/	-3
COc1ccc(Cl)cc1NC(=O)C(C)n1nnc2sc3c(c2c1=O)CCCC3 (stereo unspecified)	/	/	0	-11	/
CSc1ccc(S(=O)(=O)N2CCC(C(=O)NCC3CCCO3)CC2)cc1 (stereo unspecified)	8	-11	0	33*	-2
Cc1ccc(C(=O)N2CCCC(CCC(=O)N3CCN(c4ccccn4)CC3)C2)cn1 (stereo unspecified)	-3	75*	0	6	-5
O=C(CCNS(=O)(=O)c1ccc2c(c1)CCN2C(=O)C1CC1)N1CCN(c2ccc(F)cc2)CC1	/	/	21	-5	/
CCN(CC)c1ccc(NC2=C(Cl)C(=O)c3ccccc3C2=O)cc1	13	60*	0	1	10
COc1cccc(C(=O)CSc2nc3cccnc3n2C)c1	37*	-3	1	-3	1
CCN(CC)C(=O)C1=C(C)NC(=S)NC1c1cccs1 (stereo unspecified)	31*	-6	0	-7	-8
O=C(N/N=C/c1cccnc1)c1cccc(Cl)c1	35*	-9	2	-3	1
COc1ccc(OCc2cc(C(=O)N(C)CCC3CCOCC3)no2)c(Cl)c1	65*	-5	-1	-17	-6
CC(NC(=O)CCC(=O)NC(C)c1ccccc1)c1ccccc1 (stereo unspecified)	-17	-5	0	-3	-2
SMILES	D2 antagonist	D2 PAM-1	D2 ag-1	D2 PAM-2	D2 ag-2
CCOc1ccc(C(C)NC(=S)NC2CCCCC2)cc1OCC (stereo unspecified)	41*	-12	-1	-6	-4
COCCCNC(=O)CSc1nc(-c2cccc(F)c2)[nH]c1-c1ccccc1	/	/	0	12	/
COC(=O)c1[nH]c2c(c1C)C(=O)CC(c1ccc(C)cc1)C2 (stereo unspecified)	32*	-16	0	-1	1
COc1ccc(NC(=O)CN(c2ccc(C)cc2)S(=O)(=O)c2cccs2)cc1	/	/	0	-15	/
Oc1c(C(c2ccc(Cl)cc2Cl)N2CCCC2)sc2nc(-c3ccco3)nn12 (stereo unspecified)	/	/	/	1	/
O=c1cc(CSc2nnc(COc3ccccc3)n2-c2ccccc2)c2ccccc2[nH]1	3	-12	-1	-1	0
O=C(COc1ccc(F)cc1)NCC(c1ccc(Cl)cc1)N1CCCCC1 (stereo unspecified)	/	/	-2	6	/
O=C(O)c1ccc2c(c1)OCCOCCOCCOCCOCCO2	-22	-7	-1	-5	-2
O=C1c2cccnc2C(Nc2ccc(S(=O)(=O)N3CCCCC3)cc2)N1Cc1ccccc1 (stereo unspecified)	-22	3	0	33*	0
CON/C=C(\C=Nc1ccc(Cl)cc1Cl)c1ncc(C(F)(F)F)cc1Cl	19	-3	1	-5	-2
O=C(NCc1ccccc1C(F)(F)F)C1CC(c2cccc(F)c2)=NO1 (stereo unspecified)	42*	-10	1	12	-3
COC(=O)c1cc(C(=O)c2ccc(Cl)cc2Cl)cn1C	1	10	1	38*	-1
Cc1ccc(N/C(N)=N/c2nc(C)cc(N3CCCCC3)n2)c(C)c1	35*	-18	8	-19	6
COc1ccc(COC(=O)NC2CCN(S(=O)(=O)c3ccc(OC)cc3)CC2)cc1	-8	-4	-1	11	0
COc1ccccc1C(=O)NCCC(=O)NCCC12CC3CC(CC(C3)C1)C2	0	-8	-1	-6	-4
O=C(C[n+]1cccc(CNC(=O)c2ccc(OC(F)F)cc2)c1)Nc1cc(C(F)(F)F)ccc1Cl	63*	-39	-1	-19	-2
Cc1ccc(S(=O)(=O)N(C)C)cc1NC(=O)CSc1nc2ccccc2[nH]1	31*	-35	-2	-23	1
COc1ccc2c(C(=O)CN3CCN(c4ccccc4)CC3)c[nH]c2c1	41*	-14	56*	-15	10
COc1ccc(/C=N/NC(=O)COc2ccccc2-c2ccccc2)cc1	39*	2	0	6	-3
Cc1ccc(S(=O)(=O)N2CCN(C(=O)COC(=O)CNC(=O)c3ccccc3)CC2)c(C)c1	33*	-1	0	2	-3
Cn1c2ccccc2c(=O)c2c(=O)n(Cc3ccco3)c(-c3ccc(F)cc3)nc21	-7	-7	-1	9	-4
Cc1cccc(OCC(=O)Nc2ccccc2OCc2cc(=O)n3ccccc3n2)c1	/	/	1	12	/
COc1ccc(NC(=S)Nc2ccc3c(c2)c(=O)n(C)n3-c2ccccc2)cc1	/	-3	/	/	-3
CCOc1cccc(CC(=O)Nc2ccc3nc(N4CCCCC4)cc(C)c3c2)c1OCC	/	/	/	-10	/
Cc1cc(O)c(-c2ccnc3cc(-c4ccccc4)nn23)cc1Cl	/	/	-1	17	/
